Hits are enriched below; roughly 12% of the tested compounds scored in any of these assays.
G9a inh: G9a (human) methyltransferase inhibition | 8.8% of 350,000 active | G9a H3K9 monomethylation, AlphaScreen, 2 h | Q96KQ7 | Potency, µM (series often up to 102 µM), for the others: at the top dose activity, negative = inhibition, actives largely listed as inhibitors; note: % is set by controls: 0 for no effect and ±100 for the full control effect; nearly all actives have a fitted effect of over 75% in size
Target sequence (Q96KQ7 913-1193 limits assumed): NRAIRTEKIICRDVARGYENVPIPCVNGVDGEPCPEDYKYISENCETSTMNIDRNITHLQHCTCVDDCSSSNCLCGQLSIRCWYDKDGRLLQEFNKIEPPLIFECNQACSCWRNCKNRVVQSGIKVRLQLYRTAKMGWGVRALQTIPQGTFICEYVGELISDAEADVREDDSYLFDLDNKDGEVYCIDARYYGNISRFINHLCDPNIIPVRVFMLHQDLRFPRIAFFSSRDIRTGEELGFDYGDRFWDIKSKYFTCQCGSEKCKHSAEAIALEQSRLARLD
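G9a (20 nM) was preincubated 15 min with compound, then reacted 2 h at room temperature with 500 nM biotin-H3K9 peptide and 20 µM SAM. Monomethyl-H3K9 detected by AlphaScreen using anti-H3K9me1 antibody.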
Sfp inh: Sfp phosphopantetheinyl transferase inhibition; Q9F4F7; 3.5% of 310,000 active; Biochemical Sfp PPTase activity, qHTS; Potency, µM, for the others: largest response in the series, negative = inhibition, usual class: inhibitors;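 note: the enzyme is Sfp with the accession as filed and its product quenches rhodamine fluorescence; 0% = enzyme reaction without inhibitor and -100% = no enzyme wells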
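Fluorescence-quenching assay: 15 nM Sfp-PPTase preincubated 15 min at room temperature with compound, then 5 uM rhodamine-CoA and 12.5 uM BHQ-2-labelled YbbR peptide added. Fluorescence (ex 525/em 598 nm) read at start and after 30 min; difference gives rate.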
JMJD2A Tudor inh: blocks the human JMJD2A Tudor domain; O75164; AlphaScreen JMJD2A-Tudor / H3K4me3 peptide binding; Potency, µM (doses to about 114 µM), for the others: at the top dose activity change, negative = inhibition, most hits filed as inhibitors; 4.4% of 390,000 active; AID 504339; note: % is set by controls: 0 for no effect and ±100 for the full control effect; nearly all actives have a fitted effect of over 50% in size
HP1b binding inh: HP1-beta chromodomain-methylated histone interaction inhibition; Potency, µM (top dose mostly 114 µM), for inactives: at the highest dose activity change, negative = inhibition, most hits filed as inhibitors; P83916; AlphaScreen HP1-beta / biotin-H3K9me3 peptide binding; AID 540317; 0.56% of 390,000 active; note: nearly all actives have a fitted effect of over 70% in size
Target sequence (P83916 whole entry, looked up): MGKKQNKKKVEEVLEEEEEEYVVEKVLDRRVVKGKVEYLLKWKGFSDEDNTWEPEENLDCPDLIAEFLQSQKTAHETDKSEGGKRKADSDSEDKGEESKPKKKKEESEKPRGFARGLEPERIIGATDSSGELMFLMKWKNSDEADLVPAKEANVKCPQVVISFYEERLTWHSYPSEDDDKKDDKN
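HP1-beta protein (50 nM final) preincubated 30 min at room temperature with biotinylated H3(1-18)K9me3 peptide (50 nM) in PBS pH 7.4, 0.01% Tween-20, then compound added for 30 min. AlphaScreen streptavidin donor/nickel chelate acceptor beads (10 ug/mL final), 30 min dark, luminescence read.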
BAZ2B inh: inhibitors of human BAZ2B bromodomain. AlphaScreen BAZ2B-H3K14Ac peptide displacement. 4.4% of 360,000 active. Potency, µM (top dose mostly 114 µM), for the others: top-dose activity change, negative = inhibition, actives largely listed as inhibitors; note: % is set by controls: 0 for no effect and ±100 for the full control effect; nearly all actives have a fitted effect of over 60% in size
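Multi-concentration screen (max 110 uM) measuring displacement of acetylated histone H3 peptide from BAZ2B by AlphaScreen, using 50 nM protein, 50 nM peptide and 10 ug/mL streptavidin donor plus Ni-chelate acceptor beads.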
L3MBTL1 inh: inhibitors of human L3MBTL1. Q9Y468. AlphaScreen L3MBTL1–H3K9me1 peptide binding. Potency, µM (top dose mostly 57.1 µM), for inactives: top-dose activity, negative = inhibition, actives largely listed as inhibitors. 0.66% of 230,000 active. AID 485360; note: % is set by controls: 0 for no effect and ±100 for the full control effect; nearly all actives have a fitted effect of over 60% in size
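L3MBTL1 50 nM + b-AHA-H3(1-15)K9me1 75 nM, 30 min RT; compound added, 30 min RT; streptavidin donor/Ni-chelate acceptor beads 10 ug/mL each final, 30 min RT dark; AlphaScreen read.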
The depositor's hits bear a star; ? = inconclusive; · = not tested or not shown; [ ] = remark or other dose. Calls come from the whole dose curve; as a rule, active = well fitted curve in the direction sought with a large enough effect; inconclusive = small, poorly fitted or top-dose-only effect, or another doubt; inactive = no such curve, though single readings can be large; an effect the other way counts as inactive or inconclusive. Potency is the fitted concentration of half-maximal effect.

SMILES	G9a inh	Sfp inh	JMJD2A Tudor inh	HP1b binding inh	BAZ2B inh	L3MBTL1 inh
COCCn1c(C)cc(C2=NNC(=Nc3ccc(Cl)cc3Cl)SC2)c1C	?	56µM*	-34%	-18%	-36%	-1%
CC(=O)N(C)c1ccc(N=Nc2c(C)[nH]n(C(N)=S)c2=O)cc1	8%[59 µM]	?	-15%	44%	-13%	·
COc1ccc(NC(=O)C(NC(=O)C2CCC(C)CC2)C(C)C)cc1 (stereo unspecified)	-12%[59 µM]	·	-34%	-4%	-13%	·
CCOCCCNC(=O)Nc1cc(C(=O)NCc2ccc(C(C)C)cc2)ccc1N1CCCC1	?	·	?	-19%	-39%	·
COc1ccc(C2NC(=O)c3sc(=S)n(-c4ccccc4)c3N2)cc1 (stereo unspecified)	-43%[12.7 µM]	50µM*	-13%	25%	-12%	·
CC1CCC/C(=C\Nc2ccc(O)cc2)C1=O (stereo unspecified)	?	45µM*	79µM*	6%	·	?
CCNc1ncc2nc(-c3cn(C)c4ccccc34)c(=O)n(C[C@H]3CCCO3)c2n1	4%[0.501 µM]	14%	·	·	·	·
NC(=S)NC1CCS(=O)(=O)C1 (stereo unspecified)	-3%	15%	10%	39%	9%	·
CCOC(=O)c1c(NC(=O)CSc2nc3ccccc3o2)sc(C)c1C	11%[2.33 µM]	45µM*	-4%	48%	-5%	13%
CCCCn1cc(S(=O)(=O)c2ccc(Cl)cc2)c(=O)c2cc(F)c(N3CCCC(C)C3)cc21 (stereo unspecified)	-2%[59 µM]	·	-7%	55%	6%	·
Cc1cccc(C)c1-n1c(C)cc(/C=N\Nc2ccc([N+](=O)[O-])cn2)c1C	?	-6%	28µM*	-23%	-13%	·
COc1ccc(N=CC2CCCCC2=O)c([N+](=O)[O-])c1 (stereo unspecified)	·	·	25µM*	45µM*	·	·
c1ccc(CCNCCCOc2cccc3ccccc23)cc1	-5%[12.7 µM]	-20%	40µM*	-31%	-35%	0%
CC(C(=O)Nc1ccccc1)C(=O)Nc1ccccc1	-5%[0.501 µM]	3%	-17%	34%	13%	-5%[2.29 µM]
COC1=CC(=O)C(C(=O)c2ccccc2)=CC1=O	·	40µM*	·	·	·	·
COc1ccc(/C=N/n2c(-c3n[nH]c4c3CCC4)n[nH]c2=S)cc1	1.6µM*	11%	10µM*	-17%	-21%	-7%
O=C(Nc1cccc(C(F)(F)F)c1)N1CC2CCCN2c2ccccc21 (stereo unspecified)	?	·	50µM*	?	28µM*	·
CCOC(=O)c1c(NC(=O)CSc2nnc(-c3cccnc3)o2)sc(C(C)=O)c1C	10%[59 µM]	2%	18µM*	?	?	5%
Cc1ccc(C)c(OCC(=O)OCC(=O)Nc2c(C)nn(-c3ccccc3)c2C)c1	?	·	-16%	31%	0%	10%
Cc1nc(-c2ccc(S(=O)(=O)N3CCN(c4cccc(Cl)c4)CC3)cc2)co1	-33%[59 µM]	·	-26%	-1%[57 µM]	-6%	·
CCn1c(SCC(=O)N2c3ccccc3Sc3ccccc32)nnc1-c1ccco1	6.3µM*	?	?	-7%	?	15%[11.4 µM]
CCN(CC)C(=O)C1CCCN(C/C=C/c2ccccc2)C1 (stereo unspecified)	10µM*	-30%	4.5µM*	?	56µM*	0%
COc1cc(NS(=O)(=O)c2ccc(C)c(C)c2)c(OC)cc1Cl	?	79µM*	-11%	18%	-2%	·
Cc1ccc2[nH]c(=O)c(CN(Cc3cccs3)S(=O)(=O)c3ccc4c(c3)OCCO4)cc2c1	1µM*	3%	-10%[57.1 µM]	30%	-9%	0%
CN(C)c1cccc2c1C(=O)c1ccccc1C2=O	11µM*	-10%	45µM*	28µM*	8.9µM*	25µM*
SMILES	G9a inh	Sfp inh	JMJD2A Tudor inh	HP1b binding inh	BAZ2B inh	L3MBTL1 inh
COC(=O)c1ccc(N/C(C)=C/C(=O)c2ccc(C)o2)cc1	4%[12.7 µM]	10%	89µM*	-16%	-36%	3%
COc1ccccc1CN(C)CC(=O)Nc1cccc(S(=O)(=O)N2CCCC2)c1	·	·	0.79µM*	-17%	·	2%
Cn1cccc1/C=C1\SC(=S)N(Nc2ccccc2)C1=O	·	-23%	?	?	20µM*	?
CCOC(=O)c1cc(-c2ccc(OC)cc2)n(CCC(=O)NC2CCC(C)CC2)c1C (stereo unspecified)	-49%[59 µM]	·	?	7%	-20%	·
COc1cc2cc3c4cc(OC)c(OC)cc4cc[n+]3c(C)c2cc1OC	?	15%	·	·	·	·
COc1ccc(NC(=S)NC(=O)/C=C/c2ccco2)cc1	22µM*	6%	-15%	3%	?	·
Cc1nc(NC(=O)C(Cl)Cl)sc1C(=O)N(C)C	?	-25%	79µM*	10%	?	?
CCNC(=O)CSc1nnc(-c2ccccc2)n1-c1ccc(OCC)cc1	50µM*	-4%	-1%	26%	?	·
Cc1sc(NC(=S)NC(=O)c2ccco2)c(C(N)=O)c1C	40µM*	?	-15%[11.4 µM]	3%	-2%	·
O=C(c1ccncc1)N1CCC[C@@]2(CCN(Cc3ccncc3)C2)C1	5%[12.7 µM]	13%	·	·	·	·
NC(=O)C[C@H]1NC(=O)[C@H](CCC(=O)O)NC(=O)c2cc([N+](=O)[O-])cc(I)c2NCCC[C@@H](C(N)=O)NC1=O	45µM*	2%	-19%	41%	?	-4%
O=C1c2ccccc2-c2onc3c(N4CCN(CCO)CC4)cc(N4CCN(C(=O)c5ccco5)CC4)c1c23	28µM*	5µM*	25µM*	?	16µM*	·
N[C@@H](C(=O)O)c1cc(O)ccc1Cl	·	-1%	·	·	·	·
Cc1ccc(N2CC(C(=O)Nc3nnc(SCC(N)=O)s3)CC2=O)cc1 (stereo unspecified)	40µM*	0%	-15%	38%	-8%	·
CCOc1ccccc1NC(=O)/C(C#N)=C/c1c(C)nn(-c2ccccc2)c1Cl	2%[59 µM]	12%	45µM*	12%	-3%	6%
Clc1ccc(Cn2cnc3ccccc32)cc1	7%[12.7 µM]	13%	-16%	27%	-3%	3%
COc1ccc(NC(=O)COc2ccccc2F)cc1S(=O)(=O)N1CCCCC1	·	-6%	-14%	11%	-16%	·
Cc1ccc(C(=O)Nc2ccc(N3CCCCC3)cc2)cc1	·	·	-20%	21%	·	3%
CCOc1cc(CNc2ccc(N3CCOCC3)cc2)cc(Br)c1OCC	25µM*	-24%	20µM*	45µM*	18µM*	32µM*
CNC(=O)c1cnc2sc(N3CCC(C)CC3)nn2c1=O	-3%[59 µM]	·	-29%	8%	-5%	·
COC(=O)c1cnc(NNC(=O)c2ccc([N+](=O)[O-])cc2)nc1C(F)(F)F	2%	11%	-22%	10%	3%	-7%
